Measured values taken from PubChem BioAssay (NCATS).
Results filed as inconclusive are left out. The source made the active and inactive calls. Unless noted, calls follow the shape of the dose curve; as a rule, active = well fitted curve in the direction sought with a large enough effect; inconclusive = small, poorly fitted or top-dose-only effect, or another doubt; inactive = no such curve, though single readings can be large; an effect the other way counts as inactive or inconclusive.

Tests used:
[1] = Cellular Toxicity (caspase-3) BJ (AID 658);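 also: 0% = DMSO basal and 100% = 10 µM staurosporine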
Outline: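 Readout: Caspase-Glo 3/7 luminescence increase in BJ cells after 16 hr treatment at 37 °C. Staurosporine and tamoxifen served as positive controls; AC50 values came from Hill modelling of data normalized to DMSO and 10 uM staurosporine.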

[2] = Cellular Toxicity (caspase-3) MRC-5 (AID 659);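 also: 0% = DMSO basal and 100% = 10 µM staurosporine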
Outline: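 Concentration-dependent caspase 3/7 activation is measured in human normal lung fibroblasts (MRC-5) following 16-hour treatment. AC50 values come from standard Hill-equation modeling of luminescence normalized to DMSO and 10 uM staurosporine.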

[3] = Cellular Toxicity (caspase-3) Mesangial (AID 660);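 also: cells exposed to compound for 16 h before the caspase read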
Outline: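 Human renal glomerular mesangial cells (1000/well) were treated with compounds for 16 h at 37 °C in complete medium, then caspase 3/7 activity was read by Caspase-Glo luminescence. Data were normalized to DMSO and 100 uM tamoxifen; AC50 from Hill fits.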

[4] = Cellular Toxicity (caspase-3) SK-N-SH (AID 661);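 also: 0% = DMSO basal and 100% = 10 µM staurosporine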
Outline: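 SK-N-SH human neuroblastoma cells (1500/well) were treated with compounds for 16 hr at 37 °C in complete medium; caspase 3/7 activity was read by Caspase-Glo luminescence. AC50 came from Hill fits of data normalized to DMSO and 10 uM staurosporine.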

[5] = Cellular Toxicity (caspase-3) H-4-II-E (AID 663);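 also: 0% = DMSO basal and 100% = 100 µM tamoxifen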
Outline: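 Apoptosis induction is scored as increased luminescence from caspase 3/7 substrate cleavage in rat hepatoma H-4-II-E cells exposed to compound for 16 hr. Activity is scaled between DMSO and 100 uM tamoxifen.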

[6] = Cellular Toxicity (caspase-3) Hek293 (AID 664);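 also: cells exposed to compound for 16 h at 37 °C before readout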
Outline: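 HEK293 cells were exposed to compounds in complete medium for 16 hr at 37 °C, then caspase-3/7 activity was read by Caspase-Glo 3/7 luminescence after 20 min at room temperature. Data normalized to DMSO and 100 uM tamoxifen; AC50 from Hill fits.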

[7] = Cellular Toxicity (caspase-3) N2a (AID 665);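 also: compound exposure lasted 16 h at 37 °C before readout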
Outline: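 Mouse N2a neuroblastoma cells (1500/well) were treated with compounds for 16 h at 37 °C, then caspase-3/7 activity was read by Caspase-Glo luminescence after 1 h at room temperature. Data were normalized to DMSO and 10 uM staurosporine; AC50 from Hill fits.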

[8] = Cellular Toxicity (caspase-3) NIH 3T3 (AID 666);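 also: 0% = DMSO basal and 100% = 100 µM tamoxifen stimulation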
Outline: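 Mouse NIH 3T3 fibroblasts (1000 cells/well) were treated with compound for 16 hr at 37°C in complete medium; caspase-3/7 activity was read by Caspase-Glo luminescence. Normalized to DMSO and 100 uM tamoxifen; AC50 from Hill fits.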

[9] = Cellular Toxicity (caspase-3) Renal Proximal Tubule (AID 667);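 also: cells exposed to compound for 16 hours at 37 °C before detection; 0% = DMSO basal and 100% = 10 µM staurosporine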
Outline: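 Luminescent caspase 3/7 signal from peptide-aminoluciferin cleavage measures apoptosis in freshly isolated rat kidney proximal tubule cells after 16 h compound exposure. Concentration-response data are normalized to DMSO and 10 uM staurosporine, and AC50 values come from Hill equation fits.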

[10] = Cell Viability - LYMP2-001 (AID 921);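 also: series mostly up to about 92 µM; cells exposed to compound for 24 h at 37 °C; 0% = DMSO only and full inhibition = tetraoctylammonium bromide control wells; nearly all actives have a fitted effect of over 70% in size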
Outline: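 CellTiter-Glo luminescence (intracellular ATP) after 24 hr compound exposure at 37 C, 2500 lymphoblastoid cells/well in complete medium. AC50 fitted with standard Hill equation; tetraoctylammonium bromide positive control.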

[11] = MultiTox-Fluor Cytotoxicity Assay - LYMP1-001 - Dead Cells (AID 946);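 also: 0% = DMSO and 100% = tetraoctylammonium bromide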
Outline: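 In this qHTS, 15 uM tetraoctylammonium bromide defined 100% and DMSO defined basal activity. Lymphoblastoid cells (LYMP1-001, 2500 per well) received compound for 16 hr at 37 C before a fluorogenic dead-cell substrate readout at 485/520 nm.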

[12] = MultiTox-Fluor Cytotoxicity Assay - LYMP1-001 - Live Cells (AID 947);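 also: 0% = DMSO only and full inhibition = tetraoctylammonium bromide control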
[13] = Cell Viability - LYMP1-002 - Assay at 16 hr (AID 948);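 also: 0% = DMSO alone and full effect = 92 µM tetraoctylammonium bromide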
Outline: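 LYMP1-002 human lymphoblastoid cells, 2500/well; 5 hr 37 C; cpd 16 hr 37 C; CellTiter-Glo 30 min RT; luminescence (ATP). Concentration-response, Hill-fit AC50. Pos ctrl tetraoctylammonium bromide.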

[14] = MultiTox-Fluor Cytotoxicity Assay - LYMP1-002 - Live Cells (AID 955); also: % is scaled to controls: 0 for no effect and ±100 for the full control effect
Outline: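 Human lymphoblastoid LYMP1-002 cells, 2500/well in complete medium, rested 5 hr at 37 C, then exposed to compounds for 16 hr at 37 C. Live-cell protease cleavage of GF-AFC read by fluorescence (Ex/Em 405/510) after 60 min at room temperature; AC50 from Hill fits.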

[15] = MultiTox-Fluor Cytotoxicity Assay - LYMP1-003 - Dead Cells (AID 961);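 also: 0% = DMSO and 100% = tetraoctylammonium bromide; nearly all actives have a fitted effect of over 70% in size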
Outline: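 Acute toxicity is scored as increased dead-cell protease activity in human lymphoblastoid LYMP1-003 cells after 16 h compound exposure in complete culture medium. Activity is normalized to DMSO basal and 15 uM tetraoctylammonium bromide as full response.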

[16] = qHTS assay for small molecule agonists of the antioxidant response element (ARE) signaling pathway measured by Nrf2-dependant transcriptional activity (AID 720636; active = well fitted curve in the direction sought with a large enough effect in the repeat runs; an effect the other way counts as inactive or inconclusive;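 also: HepG2 cells with an ARE-driven luciferase reporter; % of control where 0% means no effect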)
Outline: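 Reporter gene assay, HepG2 ARE-luc: 16 hr compound, 37 C, 5% CO2; read-out luciferase luminescence.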

[17] = qHTS assay for small molecule antagonists of the retinoid-related orphan receptor gamma (ROR-gamma) signaling pathway - cell viability counter screen (AID 720652; active = well fitted curve in the direction sought with a large enough effect in the repeat runs; an effect the other way counts as inactive or inconclusive;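 also: CHO reporter cells with doxycycline-induced ROR-gamma expression; series mostly up to about 92 µM; compound exposure lasted 16 hr before ATP read; % is scaled to controls: 0 for no effect and ±100 for the full control effect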)
Outline: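 Counter screen in CHO cells carrying TET-inducible ROR-gamma and an ROR response element-luciferase reporter; cells plated 5 hr, compound pinned, doxycycline added, then 16 hr at 37 C. Viability read as intracellular ATP by CellTiter-Glo luminescence.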

[18] = qHTS assay for small molecule agonists of the antioxidant response element (ARE) signaling pathway measured by Nrf2-dependant transcriptional activity - cell viability counter screen (AID 720653; active = well fitted curve in the direction sought with a large enough effect in the repeat runs; an effect the other way counts as inactive or inconclusive; also: % is scaled to controls: 0 for no effect and ±100 for the full control effect); settings: ARE-bla HepG2 viability, CellTiter-Glo ATP luminescence, 16 h; stronger effect = lower value
Outline: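 Cytotoxicity counter screen: intracellular ATP quantified by CellTiter-Glo luminescence in the same ARE-bla HepG2 plates, after 16 h compound exposure and a 2 h beta-lactamase substrate step.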

[19] = qHTS assay for cell viability of HEK293 cells (AID 743288); settings: ATP luminescence (CellTiter-Glo), 18 h, stronger effect = lower value; also: % is scaled to controls: 0 for no effect and ±100 for the full control effect; nearly all actives have a fitted effect of over 50% in size
Outline: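 Environmental chemicals tested in qHTS format against parental HEK293 cells; 18 h treatment, 37 C; read-out ATP luminescence (CellTiter-Glo), 30 min RT development.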

[20] = qHTS assay for cell viability of the p53RE-bla HCT-116 cell line (AID 743292); also: % is scaled to controls: 0 for no effect and ±100 for the full control effect; nearly all actives have a fitted effect of over 55% in size
Outline: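 Readout: CellTiter-Glo luminescence after 30 min RT. Treatment: compounds in DMSO, 16 h, 37 C. Cells: CellSensor p53RE-bla HCT-116, 4,000/well, preincubated 5 h.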

Measured: max response

CN(C)CCOC(c1ccccc1)c1ccccc1 (tested in a mixture with another compound)
inactive: [1] | [2] | [3] | [4] | [5] | [6] | [7] | [8] | [9] | [10] | [11] | [12] | [13] | [14] | [15] | [16] | [17] | [18] -6.81% | [19] 3.64% | [20]
